# Assay results as given in PubChem BioAssay (Tox21).
# A number with no mark means an inactive call. Active and inactive are the calls of the source. Calls come from the whole dose curve; as a rule, active = well fitted curve in the direction sought with a large enough effect in the repeat runs; inconclusive = weak or mixed curves; inactive = flat fitted curve, though single readings scatter.
# Assay: qHTS assay to test for compound auto fluorescence at 535 nm (green) in HEK293 cell free culture (AID 720682)
# Conditions: cell-free medium, green autofluorescence 485/535 nm, active compounds read high; series mostly up to 91.3 µM; activity change: at the top concentration
# Method in brief: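 Intrinsic compound fluorescence is measured in culture medium containing 10% FBS, with excitation at 485 nm and detection at 535 nm, referenced to fluorescein.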
# % is set by controls: 0 for no effect and ±100 for the full control effect.
Compound,activity change,outcome
CCCCC(=O)O[C@]1(C(=O)CO)[C@H](C)C[C@H]2[C@@H]3CCC4=CC(=O)C=C[C@]4(C)[C@@]3(F)[C@@H](O)C[C@@]21C,-0.0394% [at 46 µM],
CN1[C@@H]2CC[C@H]1CC(OC(=O)c1c[nH]c3ccccc13)C2 (stereo partly specified),-0.0205% [at 46 µM],
O=C1CCCCC1C1CCCCC1 (stereo unspecified),-0.258%,
CC(C)(C)c1ccc(OC(=O)c2ccccc2O)cc1,0.0937%,
Cc1cc2c(s1)Nc1ccccc1N=C2N1CCN(C)CC1,0.0356% [at 46 µM],
CCCCCCCCCC/C=C/C#N,-0.0058%,
O=C1C=CC(=O)O1,0.0951% [at 95.7 µM],
O=C(O)c1ccccc1Nc1cc(Cl)ccc1C(=O)O,-0.192% [at 46 µM],
CCCNC(C)C(=O)Nc1c(C)csc1C(=O)OC (stereo unspecified),-0.0482% [at 18.6 µM],
O=S(=O)(O)C(F)(F)F,-0.0358%,
CCCCC(CC)COC(=O)COc1cc(Cl)c(Cl)cc1Cl (stereo unspecified),-0.0094%,
OCCN(CCO)CCN(CCO)CCO,0.0412%,
C1CSCCS1,0.0873%,
CN1C(=O)CC(c2ccccc2)C1=O (stereo unspecified),-0.0831% [at 46 µM],
NC1=NCC2c3ccccc3Cc3ccccc3N12 (stereo unspecified),0% [at 46 µM],
COc1cc(Cl)ccc1Cl,-0.0027% [at 95.7 µM],
OCCN1CCN(CCO)CC1,0.0115% [at 95.7 µM],
CCCCCCOc1ccc(N)cc1,0.0983%,

Compound,activity change,outcome
CC(C)(C)c1cccc(O)c1,0.0316%,
CC[C@H]1CC[C@H](NCc2cc3c(cc2OC)[C@H]2C[C@H]2C(=O)N3C)[C@H](c2ccccc2)N1,0.0434%,
CCCCC1CCC(=O)O1 (stereo unspecified),-0.0067%,
O=C(C(Cl)Cl)N1CCOC12CCCCC2,-0.0024%,
CCC(=O)c1ccc2c(c1)N(CCCN(C)C)c1ccccc1S2,0.145% [at 46 µM],
Oc1ccccc1C=NCc1ccccc1,0.0132% [at 46 µM],
CC(C)O,,inactive
CC(=O)OC1C2(C)CCC(C2)C1(C)C (stereo unspecified),0.045%,
OCc1c2ccccc2cc2ccccc12,-0.027%,
CC/C=C\CCOC(=O)CCCCC,0.0096%,
NC/C=C/C(=O)O,0.0973% [at 46 µM],
COc1ccc2nc(NC(=O)Nc3ccccc3)sc2c1,-0.0643% [at 46 µM],
Cc1ccccc1C(=O)Nc1ccc(C(=O)N2CCCC(O)c3cc(Cl)ccc32)c(C)c1 (stereo unspecified),-0.0868% [at 46 µM],
CN(CCCN1c2ccccc2CCc2ccccc21)CC(=O)c1ccc(Cl)cc1,-0.033% [at 46 µM],
COC(=O)c1ccc2cc(C(=O)OC)ccc2c1,-0.0115% [at 18.6 µM],
CCC/C=C/CO,-0.0722%,
CCOC(=O)CS,0.0606% [at 95.7 µM],
COc1cc(N)c(Cl)cc1C(=O)NC1CCN(Cc2ccccc2)CC1,-0.0003% [at 18.6 µM],
